Measured values reported in the supplement of paper PMC6607015.
Structures can show the parent of a compound that is named as a salt.

Key:
Conditions in all cases: compound concentration in added solution (µM; 5 µl added to 20 µl cells): 10; 18 h
A431 [1] = assay: LBPA endosome anti-LBPA integrated intensity (sum per cell), Z-score; higher = more LBPA staining
How it was run: (§1)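 Reported values are Z-scores from AcuityXpress normalisation of per-cell integrated LBPA or filipin staining. HeLa MZ or A431 cells (3,500/well in 20 µl) were seeded onto 5 µl of 10 µM compound solution in duplicate 384-well plates, incubated 18 h, fixed in 4% PFA, stained and imaged at 20×. MetaXpress segmentation measured the intensity over the whole cell or within LBPA endosomes.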

HeLa MZ [2] = assay: as above
How it was run: as §1

A431 [3] = assay: whole-cell filipin (free cholesterol) integrated intensity, Z-score; higher = more cholesterol staining
How it was run: as §1

HeLa MZ [4] = assay: as above
How it was run: as §1

A431 [5] = assay: filipin (cholesterol) integrated intensity within LBPA endosomes, Z-score; higher = more cholesterol in LBPA endosomes
How it was run: as §1

HeLa MZ [6] = assay: as above
How it was run: as §1

SMILES	LBPA endosome anti-LBPA integrated intensity (z-score) (A431 [1])	LBPA endosome anti-LBPA integrated intensity (z-score) (HeLa MZ [2])	whole-cell filipin (z-score) (A431 [3])	whole-cell filipin (z-score) (HeLa MZ [4])	filipin (z-score) (A431 [5])	filipin (z-score) (HeLa MZ [6])
Cn1c(=O)c2nc[nH]c2n(C)c1=O [Theophylline monohydrate]	-0.668	-1.36	-0.516	-0.207	-0.57	-0.492
CCn1cc(C(=O)O)c(=O)c2cc(F)c(N3CCNCC3)nc21 [Enoxacin]	-0.309	-0.0536	0.119	0.315	-0.364	-0.345
Cc1c(NC(C)C)c(=O)n(-c2ccccc2)n1C [Isopyrin hydrochloride]	-0.574	-1.29	-0.495	-0.424	-0.515	-0.531
Cc1cccc(Nc2ccncc2S(=O)(=O)NC(=O)NC(C)C)c1 [Torsemide]	-0.347	-0.115	0.00281	0.228	-0.452	-0.394
CC1=C(C(=O)O)N2C(=O)[C@@H](NC(=O)[C@H](N)c3ccc(O)cc3)[C@H]2SC1 [Cefadroxil]	-0.651	-1.02	-0.697	-0.675	-0.507	-0.626
CC(C)Cc1ccc([C@H](C)C(=O)O)cc1 [S-(+)-ibuprofen]	-0.498	-0.256	-0.555	-0.301	-0.443	-0.51
C=CCN1CCCC1CNC(=O)c1cc2nn[nH]c2cc1OC (configuration not stated) [Alizapride HCl]	-0.413	0.636	-0.622	-0.69	-0.538	-0.182
CN(C)CCCN1c2ccccc2Sc2ccc(C(F)(F)F)cc21 [Triflupromazine hydrochloride]	3.06	1.61	0.711	0.675	2.23	2.87
CN1CCCN=C1/C=C/c1cccs1 [Pyrantel tartrate]	-0.533	-0.181	-0.934	-1.12	-0.565	-0.677
CCCCC[C@H](O)/C=C/[C@H]1[C@H](O)CC(=O)[C@@H]1CCCCCCC(=O)O [Alprostadil]	-0.322	-0.486	0.113	-0.324	-0.323	-0.34
COc1ccccc1OCC(O)CN1CCN(CC(=O)Nc2c(C)cccc2C)CC1 (configuration not stated) [Ranolazine]	-0.238	1.53	-0.112	-0.533	-0.352	-0.221
CN(C)CCOC(=O)C(c1ccccc1)C1(O)CCCC1 (configuration not stated) [Cyclopentolate hydrochloride]	-0.331	0.664	0.119	-0.332	-0.39	-0.209
CCCC(CCC)C(=O)O [Valproic acid]	-0.476	1.11	0.263	2.69	-0.401	-0.484
CN(C)CCOC(c1ccccc1)c1ccccc1 [Diphenhydramine hydrochloride]	-0.431	-0.0117	-0.136	-0.63	-0.485	-0.0904
CC1=C(/C=C/C(C)=C/C=C/C(C)=C\C(=O)O)C(C)(C)CCC1 [Isotretinoin]	-0.383	-0.562	-0.622	-0.961	-0.488	-0.54
Cc1ccc(C(=O)c2ccc(CC(=O)O)n2C)cc1 [Tolmetin sodium salt dihydrate]	-0.35	-0.0177	-0.301	-0.429	-0.412	-0.483
CN1CCCN(C(c2ccccc2)c2ccc(Cl)cc2)CC1 (configuration not stated) [Homochlorcyclizine dihydrochloride]	2.75	1.74	0.946	-0.527	2.1	1.46
CCCCCCCCNC(C)C(O)c1ccc(SC(C)C)cc1 (configuration not stated) [Suloctidil]	2.96	-0.389	1.67	1.53	3.3	3.27
CC(=O)OC(C)C[N+](C)(C)C (configuration not stated) [Methacholine chloride]	-0.38	0.107	-0.0801	-0.293	-0.383	-0.341
C=C1c2cccc(O)c2C(=O)C2=C(O)[C@]3(O)C(=O)C(C(N)=O)=C(O)[C@@H](N(C)C)[C@@H]3[C@@H](O)[C@H]12 [Methacycline hydrochloride]	-0.461	-0.934	0.119	-0.217	-0.402	-0.642
CCCN(CCC)CCc1cccc2c1CC(=O)N2 [Ropinirole HCl]	-0.0677	0.764	-0.368	0.26	-0.342	0.248
COCCCOc1ccnc(C[S+]([O-])c2nc3ccccc3[nH]2)c1C (configuration not stated) [Rabeprazole Sodium salt]	-0.587	-0.545	0.0453	1.99	-0.44	-0.189
COc1ccccc1OCCNCC(O)COc1cccc2[nH]c3ccccc3c12 (configuration not stated) [Carvedilol]	4.32	3.72	2.68	3	3.9	5.27
CC(=O)NC[C@H]1CN(c2ccc(N3CCOCC3)c(F)c2)C(=O)O1 [Linezolid]	-0.619	-0.712	-0.597	-0.713	-0.583	-0.674
NNC(=O)c1ccncc1 [Isoniazid]	-0.56	-1.34	-0.938	-1.09	-0.477	-0.667
CNCCC(Oc1ccc(C(F)(F)F)cc1)c1ccccc1 (configuration not stated) [Fluoxetine hydrochloride]	2.5	0.902	0.302	-0.115	2.19	1.62

SMILES	LBPA endosome anti-LBPA integrated intensity (z-score) (A431 [1])	LBPA endosome anti-LBPA integrated intensity (z-score) (HeLa MZ [2])	whole-cell filipin (z-score) (A431 [3])	whole-cell filipin (z-score) (HeLa MZ [4])	filipin (z-score) (A431 [5])	filipin (z-score) (HeLa MZ [6])
CC(C[N+](C)(C)C)OC(N)=O (configuration not stated) [Bethanechol chloride]	-0.55	-0.64	-0.316	-0.111	-0.415	-0.495
CCN(CC)CCOC(=O)C(c1ccccc1)C1CCCCC1 (configuration not stated) [Drofenine hydrochloride]	1.02	2.6	1.05	0.772	1.02	1.12
N=C(N)NC(=O)Cc1c(Cl)cccc1Cl [Guanfacine hydrochloride]	-0.503	0.0887	-0.556	0.368	-0.462	0.00861
CCCCNc1ccc(C(=O)OCCOCCOCCOCCOCCOCCOCCOCCOCCOC)cc1 [Benzonatate]	-0.445	-0.231	-0.686	-0.896	-0.427	-0.476
CCOCCn1c(N2CCCN(C)CC2)nc2ccccc21 [Emedastine]	-0.464	0.747	-0.629	-0.502	-0.536	-0.461
COc1ccc([C@@H]2CC(=O)c3c(O)cc(O[C@@H]4O[C@H](CO[C@@H]5O[C@@H](C)[C@H](O)[C@@H](O)[C@H]5O)[C@@H](O)[C@H](O)[C@H]4O)cc3O2)cc1O [Hesperidin]	-0.494	-1.29	-0.6	-0.779	-0.447	-0.68
CC(C)NCC(O)COc1cccc2[nH]ccc12 (configuration not stated) [Pindolol]	-0.195	-0.563	-0.497	-0.0997	-0.329	-0.129
CN(C)CCCN1c2ccccc2Sc2ccccc21 [Promazine hydrochloride]	2.06	2.59	1.2	-0.208	1.35	1.31
Clc1ccc(CO/N=C(\Cn2ccnc2)c2ccc(Cl)cc2Cl)c(Cl)c1 [Oxiconazole Nitrate]	0.391	1.11	1.4	1.62	0.64	0.784
Cn1c([N+](=O)[O-])cnc1COC(N)=O [Ronidazole]	-0.617	-0.899	-0.075	-0.4	-0.579	-0.485
N/C(=N\C(=O)c1nc(Cl)c(N)nc1N)NCc1ccccc1 [Benzamil hydrochloride]	0.224	1.13	0.167	0.672	-0.0522	0.566
CC1(C)[C@H](C(=O)O)N2C(=O)C[C@H]2S1(=O)=O [Sulbactam]	-0.453	-1.27	-0.128	-0.121	-0.375	-0.509
CC(C)NC[C@H](O)COc1ccc(CC(N)=O)cc1 [(S)-(-)-Atenolol]	-0.484	0.0669	-0.593	-0.509	-0.513	-0.661
Cc1cccc(C)c1NC(=O)C(C)N (configuration not stated) [Tocainide hydrochloride]	-0.343	-0.526	0.139	-0.393	-0.431	-0.603
COC(=O)C1=C(C)NC(C)=C(C(=O)OC)C1c1ccccc1[N+](=O)[O-] [Nifedipine]	-0.346	-0.877	-0.739	-0.61	-0.513	-0.614
COC(=O)C1=C(C)NC(C)=C(C(=O)OCCN(C)Cc2ccccc2)C1c1cccc([N+](=O)[O-])c1 (configuration not stated) [Nicardipine hydrochloride]	1.9	0.904	1.24	-0.142	1.79	0.881
COc1cc(C(=O)OCCCN2CCCN(CCCOC(=O)c3cc(OC)c(OC)c(OC)c3)CC2)cc(OC)c1OC [Dilazep dihydrochloride]	3.35	1.34	3.19	3.53	3.75	4.35
CC1(C)S[C@@H]2[C@H](NC(=O)Cc3ccccc3)C(=O)N2[C@H]1C(=O)O [Benzathine benzylpenicillin]	-0.419	0.43	0.0117	0.113	-0.376	-0.279
O=C(O[C@@H]1C[C@@H]2C[C@H]3C[C@H](C1)N2CC3=O)c1c[nH]c2ccccc12 [Dolasetron mesilate]	-0.534	-0.27	-0.669	0.0841	-0.498	-0.224
Clc1ccc(Nc2nnc(Cc3ccncc3)c3ccccc23)cc1 [Vatalanib]	-0.715	-0.947	-0.382	-0.477	-0.573	-0.345
CCc1cccc(CC)c1NC(=O)CN(CC(=O)O)CC(=O)O [Etifenin]	-0.633	-1.24	-0.798	-0.697	-0.521	-0.638
O=C(O)[C@H]1/C(=C/CO)O[C@@H]2CC(=O)N21 [Potassium clavulanate]	-0.48	-0.536	0.227	-0.0014	-0.358	-0.433
CN(C)c1nc(N(C)C)nc(N(C)C)n1 [Altretamine]	-0.54	-1.33	-0.283	-0.6	-0.517	-0.671
CCC(=O)OCC(=O)[C@@]1(OC(=O)CC)[C@@H](C)C[C@H]2[C@@H]3CCC4=CC(=O)C=C[C@]4(C)[C@@]3(Cl)[C@@H](O)C[C@@]21C [Beclomethasone dipropionate]	-0.15	0.711	0.251	-0.00746	-0.116	0.00681
COC(=O)C1=C(C)NC(C)=C(C(=O)OC(C)C)C1c1cccc2nonc12 (configuration not stated) [Isradipine]	-0.123	0.656	0.258	-0.179	-0.13	-0.161
COC1=CC(=O)C[C@@H](C)[C@]12Oc1c(Cl)c(OC)cc(OC)c1C2=O [Griseofulvin]	-0.41	-0.867	-0.73	-1.73	-0.468	-0.516
